{"source": "the supplement of paper PMC10849652", "note": "About 7,900 targets were measured; listed, in parts, are those with a hit and a random draw of the rest. About 0.6% of all pairs of compound and target were hits. Unmarked numbers belong to inactive results.", "data": [{"compound": "CS(=O)(=O)c1ccc(-c2cnc(N)c(C(=O)Nc3ccccc3)n2)cc1", "experiment": "log2 fold change, soluble protein after heating vs DMSO (PISA); higher = thermal stabilisation; K562 cells, 10 uM, 30 min; active = over 0.2 and 3.5 SD of the protein, either way, in both replicates (recomputed)", "procedure,_shortened": "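K562 cells at 2×10^6 cells/mL were treated for 30 min with 10 μM compound, and aliquots were heated for 3 min over 48°C-58°C before pooling. Extraction used PBS with 0.5% NP-40 at 4°C, and soluble protein was the supernatant after 21,000xg for 90 min, measured by TMTpro 16plex LC-MS/MS with channel sums equalised. Thermal stability values, relative to control samples and from duplicates, are log2 fold changes.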", "values": [{"target": "COPS3 (UniProt Q9UNS2)", "log2 fold change": 0.018}, {"target": "CHERP (UniProt Q8IWX8)", "log2 fold change": -0.087}, {"target": "CPSF6 isoform 2 (UniProt Q16630)", "sequence (Q16630 whole entry, looked up)": "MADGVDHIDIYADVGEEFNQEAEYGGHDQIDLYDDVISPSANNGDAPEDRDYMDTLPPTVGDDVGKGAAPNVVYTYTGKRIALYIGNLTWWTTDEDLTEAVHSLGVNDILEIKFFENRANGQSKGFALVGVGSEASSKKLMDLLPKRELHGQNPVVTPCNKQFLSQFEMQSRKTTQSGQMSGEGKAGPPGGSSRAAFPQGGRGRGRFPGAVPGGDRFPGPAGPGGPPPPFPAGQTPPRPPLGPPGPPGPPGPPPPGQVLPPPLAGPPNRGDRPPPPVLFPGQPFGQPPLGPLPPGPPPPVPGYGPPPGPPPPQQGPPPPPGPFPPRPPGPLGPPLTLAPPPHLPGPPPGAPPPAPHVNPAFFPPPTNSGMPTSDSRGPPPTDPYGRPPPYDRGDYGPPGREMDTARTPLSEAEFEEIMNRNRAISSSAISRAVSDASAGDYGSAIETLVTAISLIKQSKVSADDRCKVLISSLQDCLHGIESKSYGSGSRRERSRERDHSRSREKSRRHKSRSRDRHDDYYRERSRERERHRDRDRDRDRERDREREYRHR", "log2 fold change": -0.014}, {"target": "CDK13 (UniProt Q14004)", "log2 fold change": -0.075}, {"target": "COMMD2 (UniProt Q86X83)", "sequence (Q86X83 whole entry, looked up)": "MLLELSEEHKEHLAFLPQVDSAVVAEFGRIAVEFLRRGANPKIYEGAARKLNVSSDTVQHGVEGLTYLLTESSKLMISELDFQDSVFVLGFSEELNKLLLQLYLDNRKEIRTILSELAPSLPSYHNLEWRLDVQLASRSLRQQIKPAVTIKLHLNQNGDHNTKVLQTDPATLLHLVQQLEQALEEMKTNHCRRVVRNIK", "log2 fold change": -0.048}, {"target": "CDC26 (UniProt Q8NHZ8)", "sequence (Q8NHZ8 whole entry, looked up)": "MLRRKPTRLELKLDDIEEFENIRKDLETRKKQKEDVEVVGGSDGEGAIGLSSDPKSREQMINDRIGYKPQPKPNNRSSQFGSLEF", "log2 fold change": 0.036}, {"target": "CLCN3 isoform 2 (UniProt P51790)", "sequence (P51790 whole entry, looked up)": "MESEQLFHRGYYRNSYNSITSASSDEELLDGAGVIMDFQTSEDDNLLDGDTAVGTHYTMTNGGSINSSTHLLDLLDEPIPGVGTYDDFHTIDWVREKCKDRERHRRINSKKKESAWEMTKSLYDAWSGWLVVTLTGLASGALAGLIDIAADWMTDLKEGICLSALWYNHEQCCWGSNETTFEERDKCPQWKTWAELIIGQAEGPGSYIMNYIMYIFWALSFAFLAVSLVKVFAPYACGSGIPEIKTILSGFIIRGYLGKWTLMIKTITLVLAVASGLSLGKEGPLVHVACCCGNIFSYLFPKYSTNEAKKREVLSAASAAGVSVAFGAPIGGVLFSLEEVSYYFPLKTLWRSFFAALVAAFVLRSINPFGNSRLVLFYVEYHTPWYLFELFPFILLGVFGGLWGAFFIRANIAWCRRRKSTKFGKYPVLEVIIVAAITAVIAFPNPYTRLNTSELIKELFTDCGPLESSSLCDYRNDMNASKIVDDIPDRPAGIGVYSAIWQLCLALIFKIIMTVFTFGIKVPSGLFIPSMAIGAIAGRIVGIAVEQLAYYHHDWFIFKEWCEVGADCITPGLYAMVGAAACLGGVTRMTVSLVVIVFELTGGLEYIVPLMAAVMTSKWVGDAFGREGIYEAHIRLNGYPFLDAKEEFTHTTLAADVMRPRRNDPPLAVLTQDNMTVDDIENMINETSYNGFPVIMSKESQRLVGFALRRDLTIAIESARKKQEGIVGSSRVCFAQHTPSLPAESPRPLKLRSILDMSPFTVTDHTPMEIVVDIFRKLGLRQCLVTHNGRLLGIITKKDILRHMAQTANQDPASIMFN", "log2 fold change": -0.008}, {"target": "CAMKK2 (UniProt Q96RR4)", "sequence (Q96RR4 whole entry, looked up)": "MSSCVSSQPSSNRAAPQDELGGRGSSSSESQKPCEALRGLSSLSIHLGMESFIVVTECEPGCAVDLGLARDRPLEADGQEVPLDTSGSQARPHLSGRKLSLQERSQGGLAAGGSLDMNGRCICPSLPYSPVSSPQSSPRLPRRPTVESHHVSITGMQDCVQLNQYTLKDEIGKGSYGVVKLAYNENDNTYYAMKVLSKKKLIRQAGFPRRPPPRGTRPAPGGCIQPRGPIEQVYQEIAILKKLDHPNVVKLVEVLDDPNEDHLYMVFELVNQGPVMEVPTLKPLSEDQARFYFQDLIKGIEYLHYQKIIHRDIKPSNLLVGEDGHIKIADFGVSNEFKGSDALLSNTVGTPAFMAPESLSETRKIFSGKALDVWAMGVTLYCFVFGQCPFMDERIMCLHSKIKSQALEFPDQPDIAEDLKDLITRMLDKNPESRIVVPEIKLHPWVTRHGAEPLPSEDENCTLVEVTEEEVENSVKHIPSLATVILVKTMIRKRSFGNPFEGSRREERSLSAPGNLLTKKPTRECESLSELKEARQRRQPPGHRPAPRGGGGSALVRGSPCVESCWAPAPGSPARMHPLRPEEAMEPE", "log2 fold change": 0}, {"target": "CHKA (UniProt P35790)", "log2 fold change": -0.022}, {"target": "CSTF3 (UniProt Q12996)", "log2 fold change": 0.004}, {"target": "CD55 isoform 7 (UniProt P08174)", "sequence (P08174 whole entry, looked up)": "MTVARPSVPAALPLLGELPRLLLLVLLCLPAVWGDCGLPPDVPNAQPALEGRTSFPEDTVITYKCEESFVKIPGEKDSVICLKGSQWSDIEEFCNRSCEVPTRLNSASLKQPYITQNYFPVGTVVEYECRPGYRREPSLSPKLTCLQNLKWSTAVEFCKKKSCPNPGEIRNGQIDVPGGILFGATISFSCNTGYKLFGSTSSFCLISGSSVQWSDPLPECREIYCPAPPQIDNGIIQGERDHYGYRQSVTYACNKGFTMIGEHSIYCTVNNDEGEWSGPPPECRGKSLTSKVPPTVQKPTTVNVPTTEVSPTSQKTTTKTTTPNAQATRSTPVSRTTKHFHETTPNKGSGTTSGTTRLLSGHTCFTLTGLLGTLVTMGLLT", "log2 fold change": -0.023}, {"target": "CSNK2A1 (UniProt P68400)", "sequence (P68400 whole entry, looked up)": "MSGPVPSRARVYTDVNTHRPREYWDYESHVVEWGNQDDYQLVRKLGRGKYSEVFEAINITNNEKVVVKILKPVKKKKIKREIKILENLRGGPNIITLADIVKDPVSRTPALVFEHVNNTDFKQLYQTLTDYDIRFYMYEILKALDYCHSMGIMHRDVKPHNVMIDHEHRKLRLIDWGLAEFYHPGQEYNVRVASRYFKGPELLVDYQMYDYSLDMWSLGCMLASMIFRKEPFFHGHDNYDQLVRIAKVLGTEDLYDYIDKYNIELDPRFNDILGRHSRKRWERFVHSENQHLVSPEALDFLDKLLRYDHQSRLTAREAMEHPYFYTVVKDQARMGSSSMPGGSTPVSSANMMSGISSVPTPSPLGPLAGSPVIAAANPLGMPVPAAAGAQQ", "log2 fold change": 0.055}, {"target": "CIT isoform 4 (UniProt O14578)", "sequence (O14578 whole entry, looked up)": "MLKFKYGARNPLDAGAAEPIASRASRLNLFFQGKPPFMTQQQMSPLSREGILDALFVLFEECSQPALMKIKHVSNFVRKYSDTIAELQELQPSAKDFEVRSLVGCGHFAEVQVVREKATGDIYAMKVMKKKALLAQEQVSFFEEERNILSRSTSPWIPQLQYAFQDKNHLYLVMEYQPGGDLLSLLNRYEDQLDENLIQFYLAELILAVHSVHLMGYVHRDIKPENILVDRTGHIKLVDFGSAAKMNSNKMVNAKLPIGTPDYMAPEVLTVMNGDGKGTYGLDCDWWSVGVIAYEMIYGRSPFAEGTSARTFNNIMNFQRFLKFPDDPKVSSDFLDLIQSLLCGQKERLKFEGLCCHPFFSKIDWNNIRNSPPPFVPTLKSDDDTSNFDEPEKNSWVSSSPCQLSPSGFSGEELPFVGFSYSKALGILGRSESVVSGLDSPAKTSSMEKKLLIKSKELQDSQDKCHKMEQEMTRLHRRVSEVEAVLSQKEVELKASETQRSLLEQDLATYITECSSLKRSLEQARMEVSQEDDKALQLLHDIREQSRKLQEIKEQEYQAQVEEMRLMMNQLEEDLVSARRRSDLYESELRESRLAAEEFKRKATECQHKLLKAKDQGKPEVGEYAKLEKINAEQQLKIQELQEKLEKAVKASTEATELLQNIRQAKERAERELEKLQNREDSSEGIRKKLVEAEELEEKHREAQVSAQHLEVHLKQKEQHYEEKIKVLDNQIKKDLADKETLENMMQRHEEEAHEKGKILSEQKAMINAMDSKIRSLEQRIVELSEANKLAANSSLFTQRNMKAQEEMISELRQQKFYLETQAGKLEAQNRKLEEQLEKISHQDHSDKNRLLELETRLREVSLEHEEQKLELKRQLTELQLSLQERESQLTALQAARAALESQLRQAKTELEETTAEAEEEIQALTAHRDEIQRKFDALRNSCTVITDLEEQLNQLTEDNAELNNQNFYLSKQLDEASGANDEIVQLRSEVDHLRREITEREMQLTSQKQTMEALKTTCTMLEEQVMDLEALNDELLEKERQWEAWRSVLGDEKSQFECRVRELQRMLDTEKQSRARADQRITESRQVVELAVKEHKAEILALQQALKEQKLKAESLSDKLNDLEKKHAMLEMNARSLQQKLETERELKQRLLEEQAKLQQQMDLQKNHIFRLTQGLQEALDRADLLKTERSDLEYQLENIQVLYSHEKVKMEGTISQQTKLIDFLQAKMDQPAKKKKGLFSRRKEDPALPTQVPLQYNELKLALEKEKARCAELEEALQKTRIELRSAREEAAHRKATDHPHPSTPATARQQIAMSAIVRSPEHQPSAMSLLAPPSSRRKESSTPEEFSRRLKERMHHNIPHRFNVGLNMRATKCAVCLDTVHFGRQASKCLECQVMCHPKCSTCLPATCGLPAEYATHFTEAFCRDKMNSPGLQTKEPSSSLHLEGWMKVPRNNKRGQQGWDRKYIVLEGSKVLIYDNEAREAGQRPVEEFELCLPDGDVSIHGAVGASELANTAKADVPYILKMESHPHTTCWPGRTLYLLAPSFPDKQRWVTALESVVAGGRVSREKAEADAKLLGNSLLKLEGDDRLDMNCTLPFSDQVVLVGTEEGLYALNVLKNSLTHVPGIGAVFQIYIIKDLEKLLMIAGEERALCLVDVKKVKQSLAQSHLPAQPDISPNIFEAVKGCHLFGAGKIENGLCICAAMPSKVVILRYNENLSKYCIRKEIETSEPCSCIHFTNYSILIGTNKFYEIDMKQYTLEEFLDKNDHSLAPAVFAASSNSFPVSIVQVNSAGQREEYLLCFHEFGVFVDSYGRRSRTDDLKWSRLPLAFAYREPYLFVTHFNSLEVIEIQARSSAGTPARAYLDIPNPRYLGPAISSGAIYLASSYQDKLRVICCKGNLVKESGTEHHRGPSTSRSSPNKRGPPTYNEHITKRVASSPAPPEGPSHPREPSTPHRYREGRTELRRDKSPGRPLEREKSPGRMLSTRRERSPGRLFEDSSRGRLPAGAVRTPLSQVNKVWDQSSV", "log2 fold change": -0.023}]}]}
